For 42 molecules, activation, Potency and viability results are on record in PubChem BioAssay (NCATS).

Each structure is given as a SMILES string. Where “and” joins values, the source holds several entries; their conditions need not be identical. Equal values may be shown once. Inconclusive results are not listed. Some compounds were tested as several samples or in several runs, with calls that do not always agree. A number with no mark means an inactive call. Calls of active or inactive are those of the source. Unless noted, calls come from the whole dose curve; as a rule, active = well fitted curve in the direction sought with a large enough effect; inconclusive = small, poorly fitted or top-dose-only effect, or another doubt; inactive = no such curve, though single readings can be large; an effect the other way counts as inactive or inconclusive.

The target of test [1] is Cellular tumor antigen p53 (Homo sapiens) (UniProt P04637). The experiment in a line: Primary qHTS for small molecule compounds that upregulate eGFP-tagged delta133p53alpha (in N-terminal) cells. (AID 2060322).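 For activation: cells pre-induced with doxycycline then dosed without doxycycline; series mostly up to about 56 µM; 0% = DMSO vehicle and 100% = reference activator.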 Note: nearly all actives have a fitted effect of over 75% in size. Note: potency is the fitted concentration of half-maximal effect. The conditions noted are these: NCI-H358 eGFP-delta133p53alpha fluorescence, 24 h; activation: stronger effect = higher value. In short, it runs like this: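 NCI-H358 cells pre-induced 24 h with 10 ng/ml doxycycline for eGFP-delta133p53alpha, plated dox-free and exposed 24 h at 37C to titrated compounds. Fixed, Hoechst-stained; gated GFP peak intensity by laser scanning cytometry, normalized to DMSO (0%) and 57.5 uM 5-azacytidine (100%).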

For test [2] the target is unchanged. Put plainly: Primary qHTS for small molecule compounds that upregulate eGFP-tagged delta133p53alpha (in C-terminal) cells. (AID 2060324). Note: potency is the fitted concentration of half-maximal effect. In short, it runs like this:
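Doxycycline (100 ng/ml, 24 h) first induced the eGFP fusion in NCI-H358 C-terminal-tag cells. Washed-out cells then received titrated compounds for 24 h at 37 °C before paraformaldehyde fixation, Hoechst staining and cytometric GFP quantification.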

In test [3] the target is Aldehyde dehydrogenase, mitochondrial (Homo sapiens) (UniProt P05091). The experiment in a line: qHTS for Inhibitors of the Aldehyde Dehydrogenase Family (ALDH2) Validation screens (AID 2061302; active = well fitted inhibition curve with a large enough effect; title and protocol of this record describe different tests; note: potency is the fitted concentration of half-maximal effect).
For test [4], the target named is Retinaldehyde dehydrogenase 3 (Homo sapiens) (UniProt P47895). Put plainly: qHTS for Inhibitors of the Aldehyde Dehydrogenase Family (ALDH1A3) Validation screen (AID 2061312). Note: % is set by controls: 0 for no effect and ±100 for the full control effect; nearly all actives have a fitted effect of over 45% in size.
Test [5] can be described thus: BET inhibitor-based combinations targeting novel dependencies in MECOM-rearranged (r) AML: SET-2 cell line (AID 2202231).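 For viability: plate controls were DMSO treated cells for no effect and wells without cells for full effect.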 Note: nearly all actives have a fitted effect of over 35% in size. Note: potency is the fitted concentration of half-maximal effect. The conditions noted are these: SET-2 AML cells viability, CellTiter-Glo luminescence, 48 h; viability: stronger effect = lower value, concentration not given here. The essentials: (§1)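 A 48 hr incubation preceded viability reading by CellTiter-Glo, with 15 min room-temperature development. Dose series had 11 points; normalization used DMSO and empty wells; AUC was computed and mean-centered per line as Z-AUC.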

A short description of test [6]: BET inhibitor-based combinations targeting novel dependencies in MECOM-rearranged (r) AML: OCI-AML3 cell line (AID 2202232). Note: potency is the fitted concentration of half-maximal effect; nearly all actives have a fitted effect of over 35% in size. The conditions noted are these: Potency: OCI-AML3 viability. In short, it runs like this:
as §1

Test [7] can be described thus: BET inhibitor-based combinations targeting novel dependencies in MECOM-rearranged (r) AML: MV-4-11 cell line (AID 2202233). Note: potency is the fitted concentration of half-maximal effect; nearly all actives have a fitted effect of over 45% in size. In short, it runs like this: (§2)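 Each compound is tested in an 11-point concentration series against 500 seeded cells/well for 48 hr. The luminescent viability signal is normalized to DMSO and blank wells, then reduced to AUC and a cell-line-centred Z-AUC.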

The nature of test [8]: BET inhibitor-based combinations targeting novel dependencies in MECOM-rearranged (r) AML: HNT-34 cell line (AID 2202234). Note: nearly all actives have a fitted effect of over 35% in size. Note: potency is the fitted concentration of half-maximal effect. In short, it runs like this: as §2
A short description of test [9]: BET inhibitor-based combinations targeting novel dependencies in MECOM-rearranged (r) AML: UCSD-AML1 cell line (AID 2202235). Note: nearly all actives have a fitted effect of over 40% in size. Note: potency is the fitted concentration of half-maximal effect. The essentials:
as §2

A short description of test [10]: BET inhibitor-based combinations targeting novel dependencies in MECOM-rearranged (r) AML: AML-191 cell line (AID 2202236; note: nearly all actives have a fitted effect of over 35% in size; note: potency is the fitted concentration of half-maximal effect). The essentials:
as §1

Test [11] in a line: BET inhibitor-based combinations targeting novel dependencies in MECOM-rearranged (r) AML: AML-194 cell line (AID 2202237; note: nearly all actives have a fitted effect of over 40% in size; note: potency is the fitted concentration of half-maximal effect). In short, it runs like this: as §1
Test [12] concerns the target Aldehyde dehydrogenase, mitochondrial (Homo sapiens) (UniProt P05091). Put plainly: qHTS for Inhibitors of the Aldehyde Dehydrogenase Family (ALDH2) Primary screen (AID 2061308).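 Note: plate controls were vehicle for no effect and reference inhibitor for full effect; nearly all actives have a fitted effect of over 55% in size.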
Test [13] concerns the target Retinaldehyde dehydrogenase 3 (Homo sapiens) (UniProt P47895). The experiment in a line: qHTS for Inhibitors of the Aldehyde Dehydrogenase Family (ALDH1A3) Primary screen (AID 2061315).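 Note: plate controls were DMSO vehicle for no effect and reference inhibitor for full effect.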
Test [14] addresses Aldehyde dehydrogenase, mitochondrial (Homo sapiens) (UniProt P05091). The experiment in a line: qHTS for Inhibitors of the Aldehyde Dehydrogenase Family (ALDH2) Confirmatory screens (AID 2061303; active = well fitted inhibition curve with a large enough effect; title and protocol of this record describe different tests; note: % is set by controls: 0 for no effect and ±100 for the full control effect; nearly all actives have a fitted effect of over 45% in size).
Test [15] can be described thus: qHTS for Inhibitors of the Aldehyde Dehydrogenase Family (ALDH1A2, ALDH1A3, ALDH2, ALDH3A1) (AID 2061307). Note: % is set by controls: 0 for no effect and ±100 for the full control effect; nearly all actives have a fitted effect of over 50% in size.
In test [16] the target is Retinaldehyde dehydrogenase 3 (Homo sapiens) (UniProt P47895). Put plainly: qHTS for Inhibitors of the Aldehyde Dehydrogenase Family (ALDH1A3) Confirmatory screens (AID 2061311). Note: nearly all actives have a fitted effect of over 60% in size.
The target in test [17] is Aldehyde dehydrogenase 1A1 (Homo sapiens) (UniProt P00352). The experiment in a line: qHTS for Inhibitors of the Aldehyde Dehydrogenase Family (ALDH1A1) Confirmatory screens (AID 2061316). Note: nearly all actives have a fitted effect of over 65% in size.

Sequence of Cellular tumor antigen p53 (Homo sapiens) (P04637 whole entry, looked up): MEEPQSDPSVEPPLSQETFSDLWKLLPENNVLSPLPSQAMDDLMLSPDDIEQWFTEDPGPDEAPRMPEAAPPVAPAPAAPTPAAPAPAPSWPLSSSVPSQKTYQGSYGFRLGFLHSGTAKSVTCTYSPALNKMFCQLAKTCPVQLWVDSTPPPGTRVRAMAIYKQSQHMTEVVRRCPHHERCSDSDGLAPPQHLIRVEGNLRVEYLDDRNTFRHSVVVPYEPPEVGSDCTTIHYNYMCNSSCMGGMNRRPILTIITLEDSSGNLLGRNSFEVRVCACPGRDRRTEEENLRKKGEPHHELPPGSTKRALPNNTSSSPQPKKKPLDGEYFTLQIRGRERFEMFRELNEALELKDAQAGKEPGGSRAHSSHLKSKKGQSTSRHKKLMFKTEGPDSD

Turning to `C[C@H](CCC(=O)O)[C@H]1CC[C@H]2[C@H]3[C@@H](CC[C@]12C)[C@@]1(C)CC[C@@H](O)C[C@H]1C[C@@H]3O`, in test [1], the activation is -8.06%.
As to `CC(C)COCC(CN(Cc1ccccc1)c1ccccc1)N1CCCC1` (stereo unspecified), the Potency in test [1] is 34.7 µM (active); in test [5], 23.5 µM (active); in [6], 18.6 µM (active); in test [7], 26.3 µM (active); in test [8], 16.6 µM (active); in [9], 20.9 µM (active). Also, the Potency in test [10] was 20.9 µM (active); in test [11], 23.5 µM (active). Further, the activation in [1] is -16.2%. Besides, the Potency result in test [2], in [3] and in test [4] was “inactive” throughout.
For `O=C(CCc1ccc(O)cc1)c1c(O)cc(O)cc1O[C@@H]1O[C@H](CO)[C@H](O)[C@H](O)[C@H]1O`, the activation in test [1] was 1.26%.
`C=CC(=O)Nc1cccc(Nc2nc(NC3CCC(N(C)C)CC3)nc3c2ncn3C(C)C)c1` (stereo unspecified): the Potency in test [1] is 4.85 µM (active).
With `Cc1ncc(CO)c(CN)c1O`, in test [1], the activation is 16.4%.
For `Nc1ncn([C@@H]2O[C@H](CO)[C@@H](O)[C@@H]2O)c(=O)n1`, in test [1], the activation was 26.1%.
The same measure, in the same setting: then `Nc1ccc([N+](=O)[O-])c(C(F)(F)F)c1`, with -10.7%; and `CN(C)CC[C@H](c1ccc(Cl)cc1)c1ccccn1`, with 26.7%; and `Cc1c(O)cccc1C(=O)N[C@@H](CSc1ccccc1)[C@H](O)CN1C[C@H]2CCCC[C@@H]2C[C@@H]1C(=O)NC(C)(C)C`, with -23%.
The same measure, in the same setting: with `CCC[C@@H](NC(=O)[C@@H]1[C@H]2CCC[C@@H]2CN1C(=O)[C@@H](NC(=O)[C@@H](NC(=O)c1cnccn1)C1CCCCC1)C(C)(C)C)C(=O)C(=O)NC1CC1` the figure was 19.1%.
On to `COC(=O)[C@H]1[C@H]2C[C@@H]3c4[nH]c5cc(OC)ccc5c4CCN3C[C@H]2C[C@@H](OC(=O)c2cc(OC)c(OC)c(OC)c2)[C@@H]1OC`, for which the Potency in test [1] is 27.6 µM (active); in test [2] it was 26.9 µM (active). Also, in test [1], the activation was -18%. The Potency result in [3], in test [12], in test [4] and in test [13] was “inactive” each time.
For the molecule `CCOCCOC(=O)/C=C/c1ccc(OC)cc1`, the activation in test [1] is -3.95%.
Same read-out and setting: with `COc1cc(C=CC(=O)O)ccc1O` the figure was -12.5%.
On the same count and under the same terms, with `CCCCN(CCN(CCCC)C(=O)N1CCOCC1)C(=O)N1CCOCC1` the figure was -21.8%.
On to `O=C(Nc1ccc(C(=O)O)c(O)c1)c1ccccc1`, for which the activation in test [1] is -30.1%.
For the molecule `O=C(NCC(=O)N1CCCCC1)Nc1ccc2nnsc2c1`, the activation in [1] is -6.7%.
As to `O=C(O)Cc1ccc(-c2ccccc2)cc1`, the activation in test [1] was -6.21%.
Take `N=C1SC(=Cc2ccc(-c3ccc4c(c3)C(=O)NC4=O)o2)C(=O)N1c1ccc(Br)cc1`: the activation in test [1] was 54.1%.
Consider `O=C(Nc1ccc(Cl)cc1)Nc1ccc(Cl)c(Cl)c1`, for which, in test [1], the activation is 0.565%.
As for `CC=C1NC(=O)[C@H]2CSSCCC=C[C@H](CC(=O)N[C@H](C(C)C)C(=O)N2)OC(=O)[C@H](C(C)C)NC1=O`, the activation in [1] is 27.9%.
As for `N[C@@H](Cc1cc(I)c(O)c(I)c1)C(=O)O`, the activation in [1] is 4.18%.
In the case of `O=C(O)Cc1cccc2ccccc12`, the activation in test [1] is 1.67% and -33.3%.
For `CCN(CC)CCOC(=O)C(c1ccccc1)c1ccccc1`, in [1], the activation is -8.47%.
The same measure, in the same setting: with `CC(=O)N[C@@H](Cc1ccc(O)cc1)C(=O)O` the figure was 0.837%; with `Clc1ccc(-c2nc3sccn3c2C=NOCc2ccc(Cl)c(Cl)c2)cc1`, -15.4%; with `NC(=O)N/N=C/c1ccc([N+](=O)[O-])o1`, 16.7% and -23.4%.
For the molecule `CC(C)[N+](C)(C)CC(O)COc1cccc2ccccc12` (stereo unspecified), the activation in test [1] was -17.5%.
Same read-out and setting: with `CCCC(=O)OCOC(=O)C1=C(C)NC(C)=C(C(=O)OC)C1c1cccc(Cl)c1Cl` (stereo unspecified) the figure was -26.6%.
In the case of `CCN(CC)CCOc1ccc(Nc2ncc3cc(-c4c(Cl)cccc4Cl)c(=O)n(C)c3n2)cc1`, the Potency in test [1] was 5.44 µM (active); in [2] it was 26.9 µM (active); in [5] it was 3.72 µM (active); in test [6], 2.63 µM (active); in [7], 0.59 µM (active); in [8], 0.0295 µM (active). In addition, the Potency in test [9] is 2.95 µM (active); in test [10], 2.35 µM (active); in test [11], 2.95 µM (active). The activation in test [1] was -1.41%. The Potency entry in test [3], in test [14], in test [15], in test [16] and in test [17] was “inactive” in each case.
Regarding `CNCC[C@H](Oc1cccc2ccccc12)c1cccs1`, in test [1], the Potency is 17.4 µM (active) and the activation was 8.04%.
On to `CC[C@H]1CN2CCc3cc(OC)c(OC)cc3[C@@H]2C[C@@H]1C[C@H]1NCCc2cc(OC)c(OC)cc21`, for which the Potency in [1] is 0.617 µM (active); in [2], 0.151 µM (active); in test [5] it was 0.372 µM (active); in [6], 0.468 µM (active); in test [7] it was 0.235 µM (active); in test [8] it was 0.332 µM (active). Also, the Potency in [9] was 0.372 µM (active); in test [10], 0.417 µM (active); in test [11], 0.372 µM (active). For the same molecule, in test [1], the activation was 20.5%. The Potency result in [3] and in [4] was “inactive” in each case.
In the case of `Oc1ccccc1C=NCc1ccccc1`, in test [1], the activation was -19.2%.
Same read-out and setting: then `Nc1c2ccccc2nc2ccccc12`, with -7.34%.
Still for that read-out and setting: then `O=C(O)CCc1nc2ccccc2[nH]1`, with 0.565%; and `Nc1ccc2cc3ccc(N)cc3nc2c1`, with -35.1%.
Same read-out and setting: then `CN1CCC[C@@H]1CCO[C@](C)(c1ccccc1)c1ccc(Cl)cc1`, with 26.6%.
Take `COCCOC(=O)C1=C(C)NC(C)=C(C(=O)OC(C)C)C1c1cccc([N+](=O)[O-])c1` (stereo unspecified): the Potency in test [1] is 6.92 µM (active). Moreover, in [1], the activation is -10.6%. Also, the Potency result in test [2], in test [3] and in test [4] was “inactive” in each case.
`C#C[C@]1(O)CC[C@H]2[C@H]3CCc4cc(OC)ccc4[C@H]3CC[C@@]21C`: in test [1], the activation is -30%.
`O=c1c(-c2ccccc2)c1-c1ccccc1`: the Potency in test [1] was 30.9 µM (active).
As to `CNC(=O)c1cnn(-c2nc(N)c3ncn([C@@H]4O[C@H](CO)[C@@H](O)[C@H]4O)c3n2)c1`, the activation in [1] is -18.4%.
For the molecule `CCOC(=O)Nc1ccc(NCc2ccc(F)cc2)nc1N`, the Potency is 2.19 µM (active) in [1], 13.5 µM (active) in test [2] and 5.01 µM (active) in [3]. For the same molecule, the activation in test [1] was -4.52% and 42.2%. In test [5], the viability was 107%. Moreover, the Potency entry in test [8], in test [9], in test [10] and in test [11] was “inactive” throughout.
For the molecule `O=C(O)c1ccc2c(c1)nc(Nc1cccc(Cl)c1)c1ccncc12`, the Potency in test [1] is 23.9 µM (active); in test [6], 8.33 µM (active); in test [7], 3.32 µM (active); in [8], 2.63 µM (active); in test [9], 5.9 µM (active); in test [10], 7.42 µM (active). The Potency in test [11] was 7.42 µM (active). Further, the activation in [1] was 37.3%. Moreover, the Potency entry in test [12] and in [13] was “inactive” in each case.
